Test results as given in PubChem BioAssay.
For some of these results: Entries with a potency or affinity are not part of this list. Active and inactive are the calls of the source.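 How the source made its calls, unless noted: active means primary screen hit whose calcium fluorescence ratio, in both repeats, exceeds the weak agonist control mean by 3 SD; inactive means the rest.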

Legend:
[1] = test system: TRPC4 beta (transient receptor potential cation channel C4), mouse; experiment: TRPC4 cation channel opening, retest – cell-based, Fluo4 calcium, HEK293 TRPC4beta/mu-opioid, duplicates, 10 µM, confirmation (AID 2426;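 active means fluorescence ratio normalized to control raised more than 50% in primary screen plus both repeat runs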); conditions: Fluo4 calcium fluorescence, at 10 µM; stronger effect = higher value
[2] = test system: transient receptor potential cation channel C4 beta (TRPC4), mouse; experiment: TRPC4 cation channel opening, second retest – cell-based, second round, Fluo4, HEK293 TRPC4beta/mu-opioid, 1 µM, confirmation (AID 2461;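 active means primary screen active and over 50% activation in each of two duplicate runs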); conditions: Fluo4 calcium fluorescence, at 1 µM; stronger effect = higher value
[3] = test system: TRPC4 (transient receptor potential cation channel C4 beta), mouse; experiment: potentiation of DAMGO EC20 TRPC4 response – cell-based, second round, Fluo-4, HEK293 TRPC4beta/mu-opioid, 1 µM, confirmation (AID 2554;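 active means primary screen hit whose fluorescence ratio, in both repeats, exceeds the weak agonist control mean by 3 SD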); conditions: DAMGO EC20, Fluo-4 calcium flux, at 1 µM; stronger effect = higher value
[4] = test system: TRPC4 beta (transient receptor potential cation channel C4), mouse; experiment: potentiation of DAMGO EC20 TRPC4 response – cell-based, Fluo-4, HEK293 TRPC4beta/mu-opioid, confirmation (AID 2555); conditions: DAMGO EC20, Fluo-4 calcium flux, at 10 µM; stronger effect = higher value
[5] = target: Short transient receptor potential channel 4 (Mus musculus) (UniProt Q9QUQ5); experiment: blockers of DAMGO-evoked TRPC4 calcium flux – cell-based, Fluo4, HEK293 TRPC4beta/mu-opioid, confirmation (AID 2636;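 active means calcium signal cut by more than 3 SD below the full-agonist control yet still positive, in both repeats and the earlier primary screen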); conditions: at 10 µM; stronger effect = higher value
[6] = target: Short transient receptor potential channel 4 (Mus musculus) (UniProt Q9QUQ5); experiment: blockers of DAMGO-evoked TRPC4 calcium flux – cell-based, second round, Fluo4, HEK293 TRPC4beta/mu-opioid, 1 µM, confirmation (AID 2637;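 active means calcium signal ratio cut to more than 3 SD under the fully stimulated control mean yet still positive, in both repeats and the primary screen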;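 on inhibition: percent of integrated ratio relative to wells lacking test compound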); conditions: at 1 µM; stronger effect = higher value
[7] = target: Short transient receptor potential channel 4 (Mus musculus) (UniProt Q9QUQ5); experiment: calcium entry via TRPC4 opening agents – cell-based, HEK293 TRPC4/mu-opioid, Fluo-4 calcium, dose response (AID 434937;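 active means primary screen activator hit with a dose response curve and TRPC4 channel activation at any tested dose; inactive means no activation, no dose response, or not a primary hit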)
[8] = target: Short transient receptor potential channel 4 (Mus musculus) (UniProt Q9QUQ5); experiment: potentiation of DAMGO-evoked TRPC4 calcium signal – cell-based, HEK293 TRPC4/mu-opioid, Fluo-4 calcium, EC20 DAMGO, dose response (AID 434941;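 active means earlier screen potentiator hit that boosts the TRPC4 ion channel at some dose, with a dose response; inactive means no potentiation, no dose response, or not a prior hit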;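 further: calcium entry triggered by an EC20 dose of DAMGO at the co-expressed mu-opioid receptor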)
[9] = target: Short transient receptor potential channel 6 (Mus musculus) (UniProt Q61143); experiment: TRPC6 blockade by TRPC4 inhibitor hits – cell-based, HEK293, membrane potential dye, duplicate, selectivity assay for TRPC4 inhibitor project, confirmation (AID 434948;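 active means active in primary screen and both duplicates, each dropping signal beyond three positive-control SD with fluorescence still positive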); conditions: HEK293 TRPC6, membrane potential dye fluorescence, at 10 µM, stimulated with maximal-effect acetylcholine; stronger effect = higher value
[10] = target: Short transient receptor potential channel 6 (Mus musculus) (UniProt Q61143); experiment: TRPC6 opening by TRPC4 activator hits – cell-based, HEK293, membrane potential dye, duplicate, selectivity assay for TRPC4 activator project, confirmation (AID 434950;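 active means membrane potential signal rise above negative control mean plus 3 SD in both duplicates, also active in the earlier TRPC4 screen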); conditions: HEK293 TRPC6, membrane potential fluorescence, at 10 µM; activation: stronger effect = higher value; outcome: activation
[11] = target: Short transient receptor potential channel 6 (Mus musculus) (UniProt Q61143); experiment: positive modulators of mouse TRPC6 channel – HEK293 cells, membrane potential dye, duplicate, selectivity assay for TRPC4 potentiator project, confirmation (AID 434952;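 active means compound raising the membrane signal above positive-control mean plus 3 SD in both repeats, and a primary screen hit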); conditions: HEK293 TRPC6, membrane potential dye fluorescence, at 10 µM, maximal acetylcholine added after compound; stronger effect = higher value
[12] = target: Short transient receptor potential channel 4 (Mus musculus) (UniProt Q9QUQ5); experiment: calcium flux activators in TRPC4/5HT1a cells, counter-screen for TRPC4 activator project, cell-based, second counter screen, HEK293 TRPC4/5HT1a, Fluo-4 (AID 434977;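 active means calcium signal rise above buffer-control mean plus 5 SD in both duplicates, and also a hit in the primary screen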); conditions: Fluo-4 calcium flux, at 10 µM; stronger effect = higher value
[13] = serotonin-gated TRPC4 signal block – cell-based, second counter screen, HEK293 TRPC4/5HT1a, Fluo-4, counter-screen for TRPC4 inhibitor project, confirmation (AID 434978;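 active means primary screen active whose calcium signal fell more than 3 SD beyond the full-serotonin control mean in both duplicate plates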;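 on outcome: serotonin given first at submaximal then at maximal dose after compound preincubation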); conditions: Fluo-4 calcium flux, at 10 µM, serotonin added to trigger calcium flux; stronger effect = higher value
[14] = test system: TRPC4 (mouse), co-expressed with 5HT1a in HEK293; experiment: enhancement of serotonin-evoked TRPC4 response – cell-based, second counter screen, HEK293 TRPC4/5HT1a, Fluo-4, counter-screen for TRPC4 potentiator project, confirmation (AID 434979;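 active means signal rise over 3 SD above mean of control wells given weak agonist, in both repeats and first screen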); conditions: Fluo-4 calcium flux, at 10 µM, serotonin added at its EC20 dose; stronger effect = higher value
[15] = nonspecific calcium rise without TRPC4 – cell-based, HEK293 mu-opioid receptor line, counter-screen for TRPC4 activator project, confirmation (AID 449723;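 active means hit in primary screen, with calcium signal over 5 SD above buffer well mean in both duplicates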;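 further: counter screen cells carry the mu-opioid receptor alone and lack TRPC4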); conditions: HEK293 mu-opioid cells, Fluo-4 calcium fluorescence, at 10 µM; stronger effect = higher value
[16] = nonspecific potentiation of DAMGO calcium response – cell-based, HEK293 mu-opioid receptor line, counter-screen for TRPC4 allosteric potentiator project, confirmation (AID 449724;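 active means calcium signal rise more than 3 SD above the low-dose agonist control mean, in both duplicate plates and the primary screen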); conditions: HEK293 mu-opioid receptor cells, Fluo-4 calcium flux, at 10 µM, compound added before EC20 DAMGO stimulus; stronger effect = higher value

Measured: inhibition

Short transient receptor potential channel 6 (Mus musculus), sequence (Q61143 whole entry, looked up): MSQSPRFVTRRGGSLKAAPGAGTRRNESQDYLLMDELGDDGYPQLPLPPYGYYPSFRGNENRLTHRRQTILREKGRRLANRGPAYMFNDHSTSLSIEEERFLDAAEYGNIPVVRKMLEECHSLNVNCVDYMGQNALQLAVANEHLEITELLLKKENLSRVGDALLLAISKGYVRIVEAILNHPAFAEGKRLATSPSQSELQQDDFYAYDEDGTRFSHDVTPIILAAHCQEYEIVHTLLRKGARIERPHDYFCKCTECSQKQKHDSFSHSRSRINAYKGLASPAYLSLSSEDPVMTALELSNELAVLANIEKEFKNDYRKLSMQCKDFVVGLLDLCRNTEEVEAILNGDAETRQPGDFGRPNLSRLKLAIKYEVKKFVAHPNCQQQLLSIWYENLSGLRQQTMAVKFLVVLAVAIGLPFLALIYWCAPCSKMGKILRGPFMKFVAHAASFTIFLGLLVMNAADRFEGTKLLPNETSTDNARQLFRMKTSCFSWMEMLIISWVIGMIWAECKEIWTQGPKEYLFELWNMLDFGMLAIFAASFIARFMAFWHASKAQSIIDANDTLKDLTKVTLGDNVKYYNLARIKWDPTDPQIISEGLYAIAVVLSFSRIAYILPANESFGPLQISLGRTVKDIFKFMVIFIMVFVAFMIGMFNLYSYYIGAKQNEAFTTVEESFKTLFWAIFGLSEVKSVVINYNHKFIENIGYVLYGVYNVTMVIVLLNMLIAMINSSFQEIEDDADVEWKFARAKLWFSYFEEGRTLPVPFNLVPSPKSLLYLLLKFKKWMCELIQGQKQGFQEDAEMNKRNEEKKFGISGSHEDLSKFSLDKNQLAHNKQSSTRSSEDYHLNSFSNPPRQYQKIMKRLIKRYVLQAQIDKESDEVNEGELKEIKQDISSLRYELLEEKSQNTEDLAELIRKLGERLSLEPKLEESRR
Short transient receptor potential channel 4 (Mus musculus), sequence (Q9QUQ5 whole entry, looked up): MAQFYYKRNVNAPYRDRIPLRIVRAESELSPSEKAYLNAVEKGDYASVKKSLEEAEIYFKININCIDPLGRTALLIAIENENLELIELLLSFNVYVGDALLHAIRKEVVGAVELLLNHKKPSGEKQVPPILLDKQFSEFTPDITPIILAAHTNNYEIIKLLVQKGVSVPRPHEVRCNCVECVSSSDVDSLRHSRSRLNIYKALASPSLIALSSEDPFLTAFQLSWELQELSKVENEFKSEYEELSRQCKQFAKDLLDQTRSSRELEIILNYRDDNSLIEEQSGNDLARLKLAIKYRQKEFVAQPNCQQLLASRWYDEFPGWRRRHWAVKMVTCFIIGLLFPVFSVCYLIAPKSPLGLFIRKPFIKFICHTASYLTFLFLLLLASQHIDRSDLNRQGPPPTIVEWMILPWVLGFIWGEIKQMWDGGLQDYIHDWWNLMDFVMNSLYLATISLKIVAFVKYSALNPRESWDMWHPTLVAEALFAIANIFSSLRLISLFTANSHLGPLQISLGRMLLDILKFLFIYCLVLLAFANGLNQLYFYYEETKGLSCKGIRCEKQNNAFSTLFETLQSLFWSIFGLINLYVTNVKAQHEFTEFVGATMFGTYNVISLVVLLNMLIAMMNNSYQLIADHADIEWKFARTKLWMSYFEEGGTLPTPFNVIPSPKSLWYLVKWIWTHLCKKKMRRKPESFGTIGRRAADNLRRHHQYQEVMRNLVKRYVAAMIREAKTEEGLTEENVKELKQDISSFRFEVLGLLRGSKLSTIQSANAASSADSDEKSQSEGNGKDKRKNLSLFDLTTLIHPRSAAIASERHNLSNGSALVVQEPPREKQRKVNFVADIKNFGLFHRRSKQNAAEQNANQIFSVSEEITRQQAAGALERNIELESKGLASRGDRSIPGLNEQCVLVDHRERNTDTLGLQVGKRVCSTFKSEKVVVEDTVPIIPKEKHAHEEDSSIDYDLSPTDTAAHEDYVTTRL

Cc1ccc(C(=O)NC(=S)Nc2c(C)ccc3nsnc23)cc1
active: [5] 86% | [6] 45% | [13] 18.1%
inactive: all other assays above

COc1cc(/C=C2\SC(N3CCC(C)CC3)=NC2=O)ccc1O
active: [5] 91% | [6] 48% | [13] 31.2%
inactive: all other assays above

Cc1cc(OCC(=O)Nc2ccc(N3CCN(C)CC3)cc2)ccc1Cl
active: [5] 79%
inactive: all other assays above

C=CCOc1ccc(C2CC(C)=NN2c2ccccc2)cc1 (stereo unspecified)
active: [5] 84% | [6] 44% | [13] 32%
inactive: all other assays above

CN(C)C(CNC(=O)c1cccc(C(F)(F)F)c1)c1ccco1 (stereo unspecified)
active: [5] 67% | [6] 69%
inactive: all other assays above

CCN(C(=O)c1c(-c2ccccc2Cl)noc1C)C1CCCCC1
active: [5] 71% | [13] 38.5%
inactive: all other assays above

Cc1c(CCOC(=O)CC23CC4CC(CC(C4)C2)C3)sc[n+]1Cc1ccccc1
active: [5] 96% | [9] 44.5% | [13] 19.6%
inactive: all other assays above

CC1CCCCN1CCCNC(=O)c1nn(C)c2c1CSc1ccccc1-2 (stereo unspecified)
active: [5] 94%
inactive: all other assays above

Cc1ccc(CSc2nc(-c3ccccc3)c(C#N)c(=O)[nH]2)cc1
active: [6] 49% | [13] 12%
inactive: all other assays above

O=C(COC(=O)c1cccc([N+](=O)[O-])c1)c1ccc2c(c1)OCO2
active: [5] 89% | [6] 59% | [13] 25.3%
inactive: all other assays above

CN(CC(=O)NC1CCCc2ccccc21)C1CCCCC1 (stereo unspecified)
active: [5] 80%
inactive: all other assays above

O=C(NCCN1CCOCC1)c1ccc2c(c1)N(Cc1ccc(F)cc1)C(=O)CS2
inactive: all assays above

Fc1ccccc1COc1ccccc1CNCc1ccncc1
active: [5] 79%
inactive: all other assays above

COc1cc(CNC2CCCC2)cc(Cl)c1OCc1ccc(F)cc1
active: [5] 82% | [13] 37.5%
inactive: all other assays above

CCOc1ccc(CN2CCN(C(=O)c3ccccc3)CC2)cc1
active: [5] 79% | [13] 44.7%
inactive: all other assays above

CC1CCCN(CCCN2C(=O)C3C(C(=O)Nc4ccc(Cl)cc4)C4C=CC3(O4)C2C(=O)NC2CCCCC2)C1 (stereo unspecified)
active: [5] 97% | [6] 63% | [13] 26.1%
inactive: all other assays above

COCCn1c(SCc2cc(C(C)=O)ccc2OC)nc2cc(Cl)ccc2c1=O
active: [5] 78%
inactive: all other assays above

COc1ccc(C(Nc2ccccn2)c2c(NC(=O)c3ccco3)sc(C)c2C)cc1OC (stereo unspecified)
active: [5] 78% | [6] 38%
inactive: all other assays above

Cc1ccn2c(-c3csc(NCc4ccco4)n3)c(C)nc2c1
active: [5] 96% | [13] 22.8%
inactive: all other assays above

CSc1nc(N2CCOCC2)c2c3c(sc2n1)CCCC3
active: [5] 75% | [13] 37.5%
inactive: all other assays above

CCCN1CN(Cc2ccco2)c2nc3ccccc3n2C1
active: [5] 96% | [6] 53% | [13] 25%
inactive: all other assays above

O=C(Nc1ccc(F)cc1)N1CCN2C(=O)c3ccccc3C12c1ccccc1 (stereo unspecified)
active: [5] 68%
inactive: all other assays above

COc1cccc(C2=NN(C(=O)c3ccco3)C(c3ccco3)C2)c1 (stereo unspecified)
active: [5] 71% | [13] 20.6%
inactive: all other assays above

Cc1ccc(C(C(=O)NC(C)(C)C)N(C(=O)CCC(=O)Nc2ccccn2)c2ccccc2F)cc1 (stereo unspecified)
active: [5] 61% | [13] 28.9%
inactive: all other assays above

CCCCCCCCCCCCOC(=O)C[N+](C)(C)C
active: [13] 37.5%
inactive: all other assays above

CCC(C)NCCOCCOc1ccccc1-c1ccccc1 (stereo unspecified)
active: [5] 77% | [13] 36.9%
inactive: all other assays above

CSCCNCc1cn(-c2ccc(F)cc2F)nc1-c1ccccc1C
active: [5] 91%
inactive: all other assays above

O=C(CSc1nnc(-c2ccc(Cl)cc2Cl)n1C1CCCCC1)N1CCCC1
active: [6] 48%
inactive: all other assays above

CCCC[n+]1c2ccccc2cc2ccccc21
active: [5] 87% | [6] 54% | [13] 18.4%
inactive: all other assays above

CC1Oc2ccccc2C=C1/C=N/Nc1ccc(C(=O)O)cc1 (stereo unspecified)
active: [5] 82% | [6] 51% | [13] 38.1%
inactive: all other assays above

O=c1c2ccccc2nc(SCc2ccc([N+](=O)[O-])cc2)n1CCCO
active: [5] 90% | [6] 68% | [13] 19.5%
inactive: all other assays above
